HPGD block = inhibitors of human 15-hydroxyprostaglandin dehydrogenase (HPGD); Potency, µM, for inactives: at the top dose activity change, negative = inhibition, most hits filed as inhibitors; P15428; purified HPGD, NADH fluorescence kinetic, PGE2 substrate; 4.3% of 150,000 active; active means well fitted inhibition curve with a large enough effect, not every such curve was filed as active; inconclusive means small, poorly fitted or top-dose-only effect, or another doubt; inactive means no such curve, though single readings can be large or run the other way; further: on the % scale 0 is the no-effect control and ±100 the full control effect
Target sequence (P15428 whole entry, looked up): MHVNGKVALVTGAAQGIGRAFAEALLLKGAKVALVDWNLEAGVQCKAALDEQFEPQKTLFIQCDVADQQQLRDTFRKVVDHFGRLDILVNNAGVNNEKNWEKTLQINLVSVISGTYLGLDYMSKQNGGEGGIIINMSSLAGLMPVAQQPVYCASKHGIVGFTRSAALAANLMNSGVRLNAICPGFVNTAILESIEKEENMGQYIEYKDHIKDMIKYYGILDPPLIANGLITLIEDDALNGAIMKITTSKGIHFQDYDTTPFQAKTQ
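20 nM HPGD preincubated 15 min at room temperature with compound in 50 mM Tris-HCl pH 8, 0.01% Tween 20. Started with 1 mM NAD+ and 30 uM prostaglandin E2; NADH fluorescence (360/450 nm) read 5 times over 30-s intervals, last minus first.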
LMNA splice mod = changes lamin A minigene splicing in HeLa cells; Potency, µM (series often up to 46.1 µM), inactives show at the highest dose ratio change, negative = inhibition, hits mostly inhibitors; HeLa LMNA splicing GFP/RFP minigene ratio, 48 h; 0.01% of 200,000 active; AID 1487; active means well fitted inhibition curve with a large enough effect in the signal ratio, with a control signal flat, not every such curve was filed as active; inconclusive means small, poorly fitted or top-dose-only effect, or effect the other way, or a change in a side signal; the % refers to the signal ratio; further: on the % scale 0 is the no-effect control and ±100 the full control effect
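S3 HeLa cells stably expressing lamin A-EGFP splicing minigene plus DsRed2, 600 cells/well, 48 h compound exposure at 37C. Laser-scanning cytometry; analysed as GFP (500-530 nm)/RFP (575-640 nm) total intensity ratio; 0.5% DMSO vehicle.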
HTT cytoprotect = cytoprotection in Huntington HTT-Q103 PC12 cell model | PC12 HTT-Q103 induced, cytoprotection, ATP luminescence, 40 h | Potency, µM (top dose mostly 56.4 µM), for the others: cytoprotection (ATP increase), usual class: activators | 0.14% of 230,000 active; further: % of control where 0% means no effect; nearly all actives have a fitted effect of over 45% in size
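PC12 cells with ecdysone-inducible HTT exon 1 Q103-GFP, induced with 100 nM tebufenozide and co-treated with library compounds in a dose series (1536-well, 1500 cells/well). Cytoprotection read as ATP content by ATPlite luminescence.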
ALDH1A1 block = ALDH1A1 (human) enzyme inhibition. P00352. Purified ALDH1A1, NADH fluorescence, propionaldehyde substrate. Potency, µM (doses to about 75.3 µM), inactives show top-dose activity, negative = inhibition, hits mostly inhibitors. 7.3% of 220,000 active. AID 1030; active means well fitted inhibition curve with a large enough effect, not every such curve was filed as active; inconclusive means small, poorly fitted or top-dose-only effect, or another doubt; inactive means no such curve, though single readings can be large or run the other way;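 further: plate controls were no enzyme wells and a reference inhibitor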
Target sequence (P00352 whole entry, looked up): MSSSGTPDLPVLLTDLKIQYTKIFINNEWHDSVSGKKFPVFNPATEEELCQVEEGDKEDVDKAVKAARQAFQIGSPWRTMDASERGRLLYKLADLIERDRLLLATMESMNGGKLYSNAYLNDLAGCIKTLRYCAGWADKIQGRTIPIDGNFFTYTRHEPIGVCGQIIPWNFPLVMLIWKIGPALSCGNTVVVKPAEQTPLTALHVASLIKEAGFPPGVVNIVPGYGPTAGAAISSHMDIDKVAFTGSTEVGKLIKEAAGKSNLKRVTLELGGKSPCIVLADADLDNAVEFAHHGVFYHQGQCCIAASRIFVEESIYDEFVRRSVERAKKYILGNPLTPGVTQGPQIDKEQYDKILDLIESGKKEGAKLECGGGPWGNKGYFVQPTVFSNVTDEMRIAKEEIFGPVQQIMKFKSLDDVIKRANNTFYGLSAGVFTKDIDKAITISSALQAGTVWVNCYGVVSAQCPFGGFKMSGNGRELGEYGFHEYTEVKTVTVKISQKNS
HttQ103 aggreg = reduces HttQ103-GFP aggregates in PC12 cells; Potency, µM (highest dose often 46.1 µM), inactives show at the top dose activity change, negative = inhibition, most hits filed as inhibitors; PC12 HttQ103-GFP aggregates, Acumen cytometry, 40 h; 1.1% of 220,000 active; further: on the % scale 0 is the no-effect control and ±100 the full control effect; nearly all actives have a fitted effect of over 60% in size
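Using laser scanning cytometry, GFP-positive aggregates were counted after lysis of PC12 cells induced with 100 nM tebufenozide to express HTT exon 1 Q103–GFP. Compounds were tested in titration.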
Active calls of the source: *; ? = inconclusive; / = no result shown; ! = repeats disagree; [ ] = another dose, or the depositor's remark. Compounds with a hit are over-represented: about 8.8% of the library has one in this group of screens. Unless noted, the call rests on the fitted dose curve; in most records, active means well fitted curve in the direction sought with a large enough effect; inconclusive means small, poorly fitted or top-dose-only effect, or another doubt; inactive means no such curve, though single readings can be large; an effect the other way counts as inactive or inconclusive. Potency means the concentration at half of the fitted maximal effect.

SMILES	HPGD block	LMNA splice mod	HTT cytoprotect	ALDH1A1 block	HttQ103 aggreg
COc1c(Cl)cc(Cl)cc1CNCCO	/	?	-72.4%	-0.1%	12.7%[9.22 µM]
Cc1ccc(C(=O)c2sc3nsc(C)c3c2N)cc1	-27.4%	12.7%	13.3%	14.1µM*	1.9%
CCCCn1c(NC(=O)c2ccccc2Cl)c(C#N)c2nc3ccccc3nc21	?	?	-62.2%	?	10µM*
CCOc1ccc(CNS(=O)(=O)c2c(C(=O)N3CCCCCC3)c(C)n(C)c2C)cc1OC	/	-18.2%[46 µM]	/	/	/
Cc1ccc(N(C)S(=O)(=O)c2ccc3[nH]c(=O)ccc3c2)cc1	/	12.0%[46 µM]	/	/	/
CCC(=O)N1CCc2cc(S(=O)(=O)NCCCOC)ccc21	28.2µM*	-4.1%	22.5%	20µM*	-6.4%
COc1cc(N=c2ssnc2Cl)cc(OC)c1	0.631µM*	8.8%	11.7%	0.316µM*	10µM*
COc1ccc(C(=O)NC(=S)Nc2ccc3oc(=O)ccc3c2)cc1	-10.8%	-1.2%	-3.6%[10 µM]	-14.6%	-2.7%
CCCCc1ncc(CN2CCC(CC3CCCCO3)(C(=O)OCC)CC2)[nH]1 (stereo not given)	/	/	-6.9%[10 µM]	-2.1%	5.5%[9.22 µM]
CCOC(=O)/C(=C\c1ccc(OC(F)F)cc1)C1=Nn2c(nnc2-c2ccc(Cl)cc2)SC1	14.1µM*	?	/	14.1µM*	?
CCOc1ccc(CNC(=O)c2cnc3sc(N(CC)CC)nn3c2=O)cc1OC	/	7.1%[46 µM]	/	/	/
CCCc1[nH]nc2c1C(c1ccccc1OC)C(C#N)=C(N)O2 (stereo not given)	-8.4%	5.9%	0.3%[10 µM]	?	5.0%
COC(=O)[C@@]1(Cc2ccc(OC)cc2)[C@H]2c3cc(C(=O)N(C)C)n(Cc4ccc(C)c(F)c4F)c3C[C@H]2CN1C(=O)c1ccccc1	-16.8%	/	?	-7.6%	/
O=C(NNc1ccccc1Br)C(=O)n1ccc2ccccc21	-26.5%	3.6%	3.55µM*	4.2%	2.1%
COc1ccccc1CNC(=O)COCc1cc(-c2ccc3c(c2)OCO3)on1	/	-6.0%[46 µM]	/	/	/
Cc1cccc(-c2nnc3n2N=C(c2ccccc2Br)CS3)c1	2.51µM*	?	-25.9%[0.074 µM]	?	?
Cc1onc(NC(=O)CSCC(=O)O)c1Br	/	/	12.9%[10 µM]	-6.4%	-4.4%[9.22 µM]
COc1cccc(C2(O)CCN(C(=O)C3CC3)CC2)c1	-11.6%	14.9%	-13.5%	22.4µM*	-9.7%
[O-]/C(=C(\C(=S)NCCN1CCOCC1)[n+]1ccccc1)c1ccc(Cl)s1	/	?	10.3%[10 µM]	10µM*	4.5%
CCCc1cc(=O)[nH]c(SCc2nc(-c3ccccc3F)no2)n1	/	-3.1%[46 µM]	/	/	/
O=C1C(=C(O)c2ccccc2)C(=O)c2ccccc21	-25.5%	?	-10.0%	3.98µM*	?
Cc1ccc(C)c(NC(=O)COc2cccc3c2CCN(Cc2ccccc2)C3=O)c1	-6.3%	?	-8.4%[10 µM]	-9.3%	-5.1%
CCc1c(C)nc2ncnn2c1N1CCCC(C(=O)Nc2ccc(NC(C)=O)cc2)C1 (stereo not given)	?	13.6%	2.5%	12.6µM*	-8.4%
CCN1CCN(C(c2ccc(SC)cc2)c2c(O)cc(C)n(CCOC)c2=O)CC1 (stereo not given)	/	-3.0%[46 µM]	/	/	/
Cc1nc(NC2CCCCC2)c2nc(-c3ccccc3)n(CCCN3CCCCC3C)c2n1 (stereo not given)	?	/	-57.0%	?	/
SMILES	HPGD block	LMNA splice mod	HTT cytoprotect	ALDH1A1 block	HttQ103 aggreg
CN(C)CCCN(C(=O)CCOc1ccccc1)c1nc2c(F)cccc2s1	/	/	-176.2%	3.16µM*	12.6µM*
CCOC(=O)C1=C(O)c2ccccc2C(=O)/C1=C\c1ccc(C)cc1	14.1µM*	?	-5.7%[10 µM]	7.94µM*	14.6%
COc1cccc2c1C(=O)c1c(O)c3c(c(O)c1C2=O)C[C@@](O)(C(=O)CO)C[C@@H]3O[C@@H]1C[C@H](N)[C@H](O)[C@H](C)O1	-8.1%	/	-67.2%	20µM*	/
O=C(Nc1ccc(CN2CCCCC2)cc1)c1sc2ccccc2c1Cl	/	/	0.5%[10 µM]	/	8.4%[9.22 µM]
Cc1ccc(-n2ncc(C(=O)NCc3ccco3)c2C2CCN(C(=O)OC(C)(C)C)CC2)cc1C	/	-8.7%[46 µM]	/	/	/
CCCSc1nc2c(c(=O)[nH]1)C(c1ccc(O)c(OCC)c1)CC(=O)N2 (stereo not given)	/	6.1%[46 µM]	/	/	/
CCOC(=O)c1cnc(NCc2ccc(OC)cc2OC)c2ccccc12	/	-13.2%[46 µM]	/	/	/
COc1ccc(NC(=O)C(Sc2nnc(-c3ccncc3)n2-c2ccccc2C)c2ccccc2)cc1Cl (stereo not given)	-10.7%	-3.5%	10.5%[1.9 µM]	-10.5%	-5.9%
C=CCN1C(=O)C(CC(=O)Nc2ccccc2)S/C1=N/c1nccs1 (stereo not given)	/	?	18.3%[10 µM]	?	-0.3%[9.22 µM]
Oc1cccc(C=NCc2ccccc2)c1O	15.8µM*	-5.9%	-16.0%	8.91µM*	-1.2%
COc1cccc(NC(=O)Cn2c(=O)c3cccn3c3ccc(F)cc32)c1	/	5.1%[46 µM]	/	/	/
CC(C)(C)C1CCC(=NNC(=O)c2ccccc2-n2cccc2)CC1 (stereo not given)	-14.2%	-17.6%	17.0%[10 µM]	5.01µM*	1.1%
Nc1ncnc2c1nc(-c1ccccc1)n2[C@H]1O[C@@H](CO)[C@@H](O)[C@H]1O	-17.2%	/	-6.5%[10 µM]	-10.3%[13.5 µM]	/
COc1cc(C(=S)N2CCCC2)cc(Cl)c1OCC(=O)Nc1ccc(C)cc1C	7.94µM*	?	/	2.51µM*	12.2%
COc1ccc(C(=O)Nc2cccc(OC)c2)cc1	-24.2%	0.8%	-49.1%	?	-7.6%
COc1ccc(S(=O)(=O)N2CCN(Cc3nc4ccc(C)cc4o3)CC2)cc1Cl	/	-15.8%[46 µM]	/	/	/
O=C(c1ccccc1)C(Sc1ncn[nH]1)c1ccccc1 (stereo not given)	39.8µM*	-7.0%	15.9%[10 µM]	?	-7.3%
CCCc1cc(=O)[nH]c(SCc2cccc(C)c2)n1	14.1µM*	9.3%	-21.6%[10 µM]	?	-13.1%
CCc1ccc(N2CSC3=C(C#N)C(c4cccs4)CC(=O)N3C2)cc1 (stereo not given)	12.6µM*	0.3%	-24.9%	8.91µM*	-0.4%
CC1=C(C(=O)N2CCOCC2)C(c2ccc(C)cc2)NC(=S)N1 (stereo not given)	/	-9.8%	17.6%[10 µM]	17.8µM*	5.5%
O=C(NC(=S)Nc1cc(C(F)(F)F)ccc1N1CCOCC1)c1sc2ccccc2c1Cl	-13.2%	-7.9%	11.6%[10 µM]	7.94µM*	21.9%
Cc1ccc(S(=O)(=O)NCCCCCC(=O)Nc2ccccc2)cc1	-2.3%	?	/	11.2µM*	4.3%
CCCN(C(=O)CSc1nnc(-c2ccoc2C)n1N)C1CCS(=O)(=O)C1 (stereo not given)	-20.0%	0.1%	11.8%[10 µM]	20µM*	27.7%
N#Cc1c(NC(=O)CSc2nnc(-c3ccncc3)n2CC2CCCO2)sc2c1CCCC2 (stereo not given)	-6.8%	?	-14.5%	?	11.8%
CC(NCc1ccc(S(N)(=O)=O)cc1)C(=O)N1CCc2ccccc21 (stereo not given)	/	/	-2.6%[10 µM]	/	20.4%[9.22 µM]

Source: PubChem (National Center for Advancing Translational Sciences (NCATS))
